This note sets out measurements from PubChem BioAssay (NCATS).

The nature of assay [1]: qHTS assay to identify small molecule inhibitors of chordoma cells - UCH-1 (AID 1259355). Note: nearly all actives have a fitted effect of over 55% in size. Note: potency is the fitted concentration of half-maximal effect. As to conditions: UCH-1 chordoma viability, CellTiter-Glo, 48 h, combination, with auranofin plus four topoisomerase inhibitors; series mostly up to 46.1 µM. In short, it runs like this: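 Screening used approved and investigational drugs in 15-point titration against 800 seeded cells per well. A fixed combination of auranofin with camptothecin, doxorubicin, rubitecan and topotecan followed compound addition, and growth was scored by CellTiter-Glo after 48hr.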

Assay [2] is described as follows: qHTS assay to identify small molecule inhibitors of chordoma cells - UCH-2 (AID 1259356). Conditions: UCH-2 chordoma viability, CellTiter-Glo ATP luminescence, 48 h; series mostly up to 46.1 µM. In general terms: In qHTS, concentration-response curves come from the screen itself.
The nature of assay [3]: Identifying Small Molecule Inhibitors of Pancreatic Cancer Stem Cells (SN12C, Adherent) (AID 1259358).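 Note: cell survival measured after 48 h of compound exposure.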 Note: potency is the fitted concentration of half-maximal effect. Conditions: viability/growth inhibition; series mostly up to 46.1 µM. Summed up:
(§1)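 Spheroids grown 14 days in stem cell media on hydrogel-coated nonadherent plates; 2D lines seeded directly. Compounds added after 4 h attachment, 48 h at 37C, 5% CO2; CellTiter-Glo luminescence normalized to DMSO (no inhibition) and no-cell wells (full inhibition).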

The nature of assay [4]: Identifying Small Molecule Inhibitors of Pancreatic Cancer Stem Cells (SN12C, Spheroid) (AID 1259360). Conditions: series mostly up to 46.1 µM. Summed up:
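Viability is scored by CellTiter-Glo luminescence 48 h after dosing, expressed as percent activity against vehicle and no-cell references. Spheroid formats rely on cells cultured 14 days in stem cell media beforehand.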

Assay [5] in a line: Identifying Small Molecule Inhibitors of Pancreatic Cancer Stem Cells (A278, Adherent) (AID 1259361).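 Note: viability read after 48 h compound exposure; nearly all actives have a fitted effect of over 35% in size.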 As to conditions: series mostly up to 46.1 µM. Summed up: as §1
A short description of assay [6]: P-glycoprotein substrates identified in KB-8-5-11 adenocarcinoma cell line, qHTS therapeutic library screen (AID 1346987). Note: nearly all actives have a fitted effect of over 65% in size. Note: potency is the fitted concentration of half-maximal effect. As to conditions: KB-8-5-11 (P-gp overexpressing) viability, CellTiter-Glo, 72 h. In short, it runs like this: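 In this qHTS, P-gp-rich KB-8-5-11 cells received library compounds across a concentration range. Viability was quantified by luminescence after 72 h at 37 degree C.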

A short description of assay [7]: Identifying Small Molecule Inhibitors of Pancreatic Cancer Stem Cells (Panc1, Adherent) (AID 1259362). Note: potency is the fitted concentration of half-maximal effect. Conditions: Potency: viability; series mostly up to 46.1 µM. In short, it runs like this: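 Adherent (2D) versus sphere (3D) formats; spheres generated 14 d in SCM beforehand. Compound transferred by pin tool after 4 h, 48 h incubation, CellTiter-Glo endpoint.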

Assay [8] is described as follows: P-glycoprotein substrates identified in KB-3-1 adenocarcinoma cell line, qHTS therapeutic library screen (AID 1346986). Note: nearly all actives have a fitted effect of over 60% in size. As to conditions: KB-3-1 parental cells viability, CellTiter-Glo, 72 h; series mostly up to 44.5 µM. Summed up:
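Viability by CellTiter-Glo after 72 h compound exposure at 37 degree C, 5% CO2. Cytotoxic call: curve class -1.1 to -2.4, maximum response >50%, AC50 < 10 uM, compared across KB-3-1 and P-gp-overexpressing KB-8-5-11.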

The nature of assay [9]: Identifying Small Molecule Inhibitors of Pancreatic Cancer Stem Cells (A2780, Spheroid) (AID 1259357).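 Note: spheroids pre-formed over 14 days in stem cell medium on hydrogel; potency is the fitted concentration of half-maximal effect; compound exposure lasted 48 h before the ATP luminescence read.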 Conditions: A2780 spheroid viability. An excerpt:
Progenitor-like cancer cells, often referred to as cancer stem cells (CSC), are believed to be the drivers of therapeutic resistance and rapid recurrence. CSCs are postulated to reside in specific niches characterized by low oxygen tension, limited nutrient supply, and high redox load. Selectively targeting CSC, alone or in combination with cytotoxic agents, as a means to produce durable remissions is an appealing concept. Modeling these cells in in vitro setting is an important step in finding new therapies and/or targets. Multiple reports highlight that forcing cells in culture into 3-dimensionaly architectures (spheroids) re-establishes key progenitor-like transcriptional signatures. Pancreatic cancer is among the diseases with the most dismal outlook which is driven, largely, by recurance following front-line therapies. […]
Multicellular tumor spheroids from Panc1, MiaPaCa-2, and the primary low-passage tissue culture line SB.06 were seeded in stem cell media (SCM) in nonadherent 6-well plates coated with hydrogel (Corning Life Sciences, Chelmsford, Mass) and pancreatic spheres generated for 14 days before screening. […] Plates were incubated at room temperature for 10 minutes prior to reading the luminescence on the Viewlux (PerkinElmer). […]

The nature of assay [10]: Identifying Small Molecule Inhibitors of Pancreatic Cancer Stem Cells (Panc1, Spheroid) (AID 1259359).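 Note: potency is the fitted concentration of half-maximal effect; compound exposure lasted 48 h before reading.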 As to conditions: Panc1 spheroid cancer stem cell viability. In short, it runs like this:
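Spheroids grown 14 days in stem cell media on nonadherent hydrogel before screening; cells attached 4 h, then compound exposure 48 h at 37C, 5% CO2. CellTiter-Glo luminescence normalized to DMSO (no inhibition) and no-cell wells (full inhibition).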

[11] abbreviates: outcome: dose series up to 44.5 µM unless noted, series mostly up to 44.5 µM.

Several values for one entry are separate records, joined by “and”; a condition that tells them apart may be missing. Identical values can stand only once. Results filed as inconclusive are left out. A call without a number means that no potency is given here. More than one record can exist for a structure, and the calls need not agree. Activity calls are given as the source filed them. Calls come from the whole dose curve; as a rule, active = well fitted curve in the direction sought with a large enough effect; inconclusive = small, poorly fitted or top-dose-only effect, or another doubt; inactive = no such curve, though single readings can be large; an effect the other way counts as inactive or inconclusive.

Regarding `Cn1ccc2cc3c(cc21)CCN3C(=O)Nc1cccnc1`, the Potency entry in assay [1], in [3] and in assay [6] (setting [11]) was “inactive” each time. Moreover, the call in assay [2] and in [4] was inactive. Moreover, the IC50 (viability decrease) entry in assay [5] was “inactive”.
`O=C(Nc1ccc([N+](=O)[O-])cc1Cl)c1cc(Cl)ccc1O`: the Potency in assay [1] is 3.98 µM (active).
Take `CN1CCC(=C2c3ccccc3CC(=O)c3sccc32)CC1`: the Potency entry in assay [1] was “inactive”. Besides, the outcome in [2] was inactive.
`CN(C)C(=N)N=C(N)N`: the Potency result in [1], in assay [3] and in assay [7] was “inactive” in each case. The molecule was classed as inactive in assay [2] and in assay [6] (at 44.5 µM (top of the series)). Moreover, the IC50 (viability decrease) entry in assay [5] is “inactive”. Also, the outcome in assay [8] and in assay [6] (setting [11]) was “inactive [setting not given]” throughout.
As to `CC[N+](CC)(CC)CCOc1cccc(OCC[N+](CC)(CC)CC)c1OCC[N+](CC)(CC)CC`, the Potency result in assay [1] and in [6] (setting [11]) was “inactive” in each case. The result in assay [2] was inactive.
Take `CS(=O)(=O)CCNCc1ccc(-c2ccc3ncnc(Nc4ccc(OCc5cccc(F)c5)c(Cl)c4)c3c2)o1`: the Potency entry in [1] was “inactive”. Also, the molecule was called inactive in assay [2]. Besides, the Potency in assay [9] was 16.6 µM (active); in [3] it was 0.418 µM (active); in assay [10], 37.2 µM (active); in assay [7], 20.9 µM (active); in [6] (setting [11]) it was 18.7 µM (active) and inactive and 20.6 µM (active).
`CC1COc2c(N3CCN(C)CC3)c(F)cc3c(=O)c(C(=O)O)cn1c23` (stereo not given): the Potency entry in assay [1] and in assay [6] (setting [11]) was “inactive” each time. Further, the outcome in assay [2] and in assay [8] was inactive.
On to `N[C@@H](Cc1c[nH]c2ccc(O)cc12)C(=O)O`, for which the Potency result in assay [1] and in assay [6] (setting [11]) was “inactive” throughout. Moreover, the molecule was classed as inactive in assay [2].
Turning to `CC(COc1ccccc1)N(CCCl)Cc1ccccc1` (stereo not given), the Potency result in assay [1] was “inactive”. The result in assay [2] was inactive.
Regarding `CCCNCC(O)COc1ccccc1C(=O)CCc1ccccc1` (stereo not given), the Potency result in assay [1] is “inactive”. Further, the molecule was called inactive in assay [2].
Take `C[C@H]1c2cccc(O)c2C(O)=C2C(=O)[C@]3(O)C(O)=C(C(N)=O)C(=O)[C@@H](N(C)C)[C@@H]3[C@@H](O)[C@@H]21`: the Potency result in assay [1] and in assay [6] (setting [11]) was “inactive” throughout. Further, in assay [2], the call was inactive.
Consider `CC(C)(C)C(=O)Oc1ccc(S(=O)(=O)Nc2ccccc2C(=O)NCC(=O)O)cc1`, for which the Potency result in [1] and in assay [6] (setting [11]) was “inactive” each time. Moreover, the molecule was classed as inactive in assay [2] and in assay [8].
For `CC1(CN2CCC(n3c(=O)[nH]c4ccccc43)CC2)OCc2ccccc2-n2cccc21` (stereo not given), the Potency entry in [1], in assay [3] and in assay [6] (setting [11]) was “inactive” throughout. Also, the result in assay [2] was inactive.
In the case of `Cn1cnc2c1c(=O)[nH]c(=O)n2C`, in assay [1], the Potency result is “inactive”. Also, the result in [2] was inactive. Besides, in [6] (setting [11]), the Potency result was “inactive and 16.6 µM (active)”.
For `O=C1N(c2ccccc2)c2ccccc2C1(Cc1ccncc1)Cc1ccncc1`, the Potency result in [1] and in assay [6] (setting [11]) was “inactive” in each case. Also, the molecule was classed as inactive in assay [2] and in assay [8].
Consider `NC(CO)C(=O)NNCc1ccc(O)c(O)c1O` (stereo not given), for which the Potency result in [1] and in assay [6] (setting [11]) was “inactive” throughout. Besides, the molecule was called inactive in [2].
With `NCCc1cnc[nH]1`, the Potency result in [1] and in [6] (setting [11]) was “inactive” in each case. Besides, the outcome in assay [2] and in [8] was inactive.
Turning to `COc1ccccc1OCCNCC(O)COc1cccc2[nH]c3ccccc3c12` (stereo not given), the Potency result in assay [1] and in [6] (setting [11]) was “inactive” each time. Besides, in assay [2], the molecule was called inactive.
Take `Cc1ccc(-c2cc(C(F)(F)F)nn2-c2ccc(S(N)(=O)=O)cc2)cc1`: the Potency result in assay [1] was “inactive”. Also, the molecule was called inactive in [2] and in [8].
For `CS(=O)(=O)Nc1ccc([N+](=O)[O-])cc1Oc1ccccc1`, the Potency entry in assay [1] and in assay [6] (setting [11]) was “inactive” in each case. Further, in [2], the molecule was called inactive.
As for `Cc1cn([C@H]2C[C@H](N=[N+]=[N-])[C@@H](CO)O2)c(=O)[nH]c1=O`, the Potency result in assay [1] and in assay [6] (setting [11]) was “inactive” each time. In addition, the call in [2] was inactive.
Regarding `CN(C)CCC=C1c2ccccc2C=Cc2ccccc21`, the Potency result in assay [1] and in assay [6] (setting [11]) was “inactive” in each case. Also, the molecule was classed as inactive in assay [2].
Turning to `O=c1[nH]cc(F)c(=O)[nH]1`, the Potency entry in assay [1] was “inactive”. Also, in [2], the molecule was called inactive.
For the molecule `O=C(c1ccc(OCCN2CCCCC2)cc1)c1c(-c2ccc(O)cc2)sc2cc(O)ccc12`, the Potency entry in assay [1] was “inactive”. Besides, the outcome in [2] and in [8] was inactive.
With `O=c1c(O)c(-c2ccc(O)c(O)c2)oc2cc(O)cc(O)c12`, the Potency result in assay [1] and in [6] (setting [11]) was “inactive” each time. Also, the result in assay [2] was inactive. In assay [5], the IC50 (viability decrease) is 29.6 µM (active).
As to `CN1CCN2c3ccccc3Cc3ccccc3C2C1` (stereo not given), the Potency result in assay [1] was “inactive”. The molecule was classed as inactive in [2].
Regarding `Cc1cn([C@H]2C=C[C@@H](CO)O2)c(=O)[nH]c1=O`, the Potency result in assay [1] and in [6] (setting [11]) was “inactive” in each case. Moreover, the outcome in assay [2] was inactive. Besides, the outcome in assay [8] is “inactive [at 93.4 µM]”.
As to `CC(C)(Oc1ccc(C2CC2(Cl)Cl)cc1)C(=O)O` (stereo not given), the Potency result in assay [1] and in assay [6] (setting [11]) was “inactive” each time. Besides, the outcome in assay [2] was inactive. Also, the outcome in assay [8] is “inactive [at 93.4 µM]”.
With `CC1(C)O[C@H]2CC(=O)OC[C@]23[C@H]2CC[C@@]4(C)[C@H](c5ccoc5)OC(=O)[C@H]5O[C@]54[C@]2(C)C(=O)C[C@@H]13`, the Potency result in assay [1] and in [6] (setting [11]) was “inactive” in each case. In addition, the molecule was classed as inactive in [2] and in [8].
As to `CC(C)NCC(O)COc1ccc(CCOCC2CC2)cc1` (stereo not given), the Potency entry in [1] is “inactive”. Moreover, the result in assay [2] was inactive.
On to `Nc1c2c(nc3ccccc13)CCCC2`, for which the Potency entry in assay [1] was “inactive”. Besides, the molecule was classed as inactive in assay [2] and in [8].
On to `CC(C)Cc1ccc(C(C)C(=O)O)cc1` (stereo not given), for which the Potency entry in assay [1] and in [6] (setting [11]) was “inactive” each time. In [2], the outcome was inactive.
Turning to `Clc1ccc(C(c2ccccc2Cl)C(Cl)Cl)cc1` (stereo not given), the Potency result in [1] was “inactive”. In addition, in [2], the call was inactive.
For the molecule `Cc1ccc(C(=O)Nc2ccc(S(=O)(=O)O)c3cc(S(=O)(=O)O)cc(S(=O)(=O)O)c23)cc1NC(=O)c1cccc(NC(=O)Nc2cccc(C(=O)Nc3cc(C(=O)Nc4ccc(S(=O)(=O)O)c5cc(S(=O)(=O)O)cc(S(=O)(=O)O)c45)ccc3C)c2)c1`, the Potency result in [1] and in assay [6] (setting [11]) was “inactive” in each case. In addition, the outcome in assay [2] was inactive.
Take `Nc1nnc(-c2cccc(Cl)c2Cl)c(N)n1`: the Potency entry in assay [1] and in [6] (setting [11]) was “inactive” each time. Moreover, in [2], the molecule was called inactive.
Take `CC(C)C(=O)Nc1ccc([N+](=O)[O-])c(C(F)(F)F)c1`: the Potency entry in assay [1] and in [6] (setting [11]) was “inactive” each time. The molecule was classed as inactive in assay [2].
